Pin1 inhibitor – blocks the human prolyl isomerase Pin1; Pin1 FP peptide displacement, HiFluor488, 10 min; Potency, µM (titrated, usually from 115 µM), hits mostly inhibitors; 390,000 compounds, 0.009% hits; active = well fitted inhibition curve with a large enough effect in the polarisation, with a control signal flat, not every such curve was filed as active; inconclusive = small, poorly fitted or top-dose-only effect, or effect the other way, or a change in a side signal; inactive = no such curve, though single readings can be large or run the other way; the % refers to the polarisation
Target sequence (Q13526 whole entry, looked up): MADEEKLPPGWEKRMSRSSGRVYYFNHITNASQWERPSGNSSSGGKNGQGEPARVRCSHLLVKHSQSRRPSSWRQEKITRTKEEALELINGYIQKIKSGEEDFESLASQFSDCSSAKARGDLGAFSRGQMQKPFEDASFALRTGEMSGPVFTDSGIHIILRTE
PKM2 activator – increases activity of human pyruvate kinase M2; P14618; purified PKM2, Kinase-Glo ATP luminescence, activation; response scale: 0% is enzyme alone, no compound; Potency, µM (series often up to 57.5 µM), hits mostly activators; 260,000 compounds, 0.34% hits; note: nearly all actives have a fitted effect of over 55% in size
Target sequence (P14618 whole entry, looked up): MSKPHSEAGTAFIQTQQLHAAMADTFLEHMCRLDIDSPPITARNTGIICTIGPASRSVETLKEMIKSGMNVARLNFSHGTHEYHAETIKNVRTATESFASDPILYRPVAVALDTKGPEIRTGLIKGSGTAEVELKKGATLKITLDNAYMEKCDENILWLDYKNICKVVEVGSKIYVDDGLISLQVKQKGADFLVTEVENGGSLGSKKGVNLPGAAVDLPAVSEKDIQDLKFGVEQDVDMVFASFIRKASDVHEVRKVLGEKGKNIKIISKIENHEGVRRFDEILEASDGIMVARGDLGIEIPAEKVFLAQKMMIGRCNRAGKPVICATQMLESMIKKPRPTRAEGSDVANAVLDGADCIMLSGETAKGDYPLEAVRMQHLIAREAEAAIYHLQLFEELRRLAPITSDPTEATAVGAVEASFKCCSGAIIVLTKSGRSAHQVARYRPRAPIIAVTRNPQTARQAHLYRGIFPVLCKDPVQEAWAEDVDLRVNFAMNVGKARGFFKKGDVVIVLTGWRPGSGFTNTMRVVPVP
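Kinase-Glo luminescence reports ATP generated from ADP (0.1 mM) and PEP (0.5 mM) by purified hPK-M2 after 1 h at room temperature, pH 7.2 imidazole buffer; intermediate enzyme activity allows detecting inhibitors and activators.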
AT treatment – potential ataxia-telangiectasia treatments restoring KAP-1 phosphorylation. F2112 A-T fibroblasts, KAP-1 phosphorylation AlphaLISA; neocarzinostatin DNA damage 30 min before lysis. Potency, µM (series often up to 57.5 µM), actives largely listed as activators. 320,000 compounds, 0.19% hits; note: nearly all actives have a fitted effect of over 45% in size
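hTERT-immortalized A-T patient fibroblasts (F2112), 500 cells/well in OPTI-MEM, 1% FBS, got compounds for 60 min, then NCS for 30 min at 37C. Lysates were then assayed for phospho-KAP-1 by AlphaLISA (anti-pKAP1 donor, anti-KAP1 acceptor beads), 6 hr at 25C.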
TSG101-PTAP inh – blocks PTAP/TSG101 interaction to inhibit HIV-1 budding; Q99816; Fluorescence polarization, FITC-PTAP peptide / Tsg101 binding; Potency, µM (top dose mostly 115 µM), hits mostly inhibitors; 340,000 tested, under 10 active; active = well fitted inhibition curve with a large enough effect in the main read-out, with a control signal flat, not every such curve was filed as active; inconclusive = small, poorly fitted or top-dose-only effect, or effect the other way, or a change in a side signal; inactive = no such curve, though single readings can be large or run the other way
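FP read-out: FITC-PTAP peptide, 50 nM final, binding Tsg101 binding domain, 10 uM final; 20 min, r.t.; 10 mM HEPES pH 7.5, 0.15 M NaCl, 0.01% Tween 20, 3 mM EDTA, 0.1 mM TCEP.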
Hits are given with their value; – = inactive; ? = inconclusive; · = not tested or not shown. In the library only some 0.39% were active in any assay of this set; here they are far more common. Unless noted, calls come from the whole dose curve; as a rule, active = well fitted activation curve with a large enough effect; inconclusive = small, poorly fitted or top-dose-only effect; inactive = no such curve, though single readings can be large or run the other way.

SMILES | Pin1 inhibitor | PKM2 activator | AT treatment | TSG101-PTAP inh
CCc1nn2c(=O)cc(-c3ccncc3)nc2s1 | – | · | · | ·
O=[S+]([O-])(c1ccc2c(c1)OCCO2)N1CCN([S+](=O)([O-])c2ccc(F)cc2Cl)CC1 | – | · | · | ·
Cc1cccc(S(=O)(=O)NC2CCN(C#N)C2)c1 (stereo not drawn) | – | · | · | ·
C=C(C)n1c(=O)n(Cc2ccccc2C)c2ccccc21 | – | · | 11.2µM | –
Brc1ccc(OCc2nnnn2-c2ccccc2)cc1 | – | 25µM | – | –
CCCCNc1c(-c2cccc(-c3ccc(OC)cc3)c2)nc2ccc(C)cn12 | ? | · | 35µM | –
CSc1ncccc1C(=O)Nc1ccc2c(c1)OCCO2 | – | · | 28µM | –
COc1cc2c(cc1OC)CN(C(=O)/C=C/c1cc(OC)c(OC)c(OC)c1)CC2 | – | · | 3.2µM | –
COC(=O)C1=CN(C(C)c2ccccc2)C=C(C(=O)OC)C1c1cc(OC)c(OC)c(OC)c1 (stereo not drawn) | – | · | 7.08µM | –
COc1ccc(C2c3c(nc(C)[nH]c3=O)Oc3ccc4ccccc4c32)cc1OC (stereo not drawn) | – | · | · | ·
Cc1cc(C)cc(Cn2ncc3c4sc(C)cc4n(C)c3c2=O)c1 | – | · | · | ·
COc1ccc(OCc2nn3c(Cn4cnc5ccccc54)nnc3s2)cc1 | ? | 25µM | – | –
CCC(=O)NC(c1cc(Cl)c2cccnc2c1O)c1cccn1C (stereo not drawn) | – | · | · | ·
CCc1ccccc1N=C1S/C(=C/c2ccccc2OCC(=O)N2CCOCC2)C(=O)N1C | – | – | – | –
CCN(CC)c1ccc(/C=c2\sc3nnc(-c4ccccc4Cl)n3c2=O)cc1 | ? | – | – | ?
COc1ccc(-c2sc3ccc(OC)cc3c2C#CCCO)cc1 | – | – | ? | ·
O=C(NCC(Cl)c1ccc2ccccc2c1)c1c(F)cccc1F (stereo not drawn) | – | · | 20µM | –
COc1cccc(CNC(=O)N2CCN(S(=O)(=O)c3ccc(Cl)cc3)CC2)c1 | – | 14µM | – | –
COc1ccc(NC(=O)CCNC(=O)C2CCN(S(=O)(=O)c3ccc(F)cc3)CC2)cc1OC | – | 4.5µM | – | –
Cc1c(F)cccc1NS(=O)(=O)c1ccc(OCCNS(C)(=O)=O)cc1 | – | 6.3µM | – | –
O=C(CSc1ccc(F)cc1)N1CCC(c2nc3ccccc3s2)CC1 | – | 20µM | – | –
CC(C)(C)OC(=O)NCc1nnc(C(C(=O)OCc2ccccc2)c2ccccc2)s1 (stereo not drawn) | – | · | · | ·
CCn1nc(NC(=O)CC(C)C)c2cc3ccc(C)cc3nc21 | – | · | 20µM | –
CC(C)(C)OC(=O)NCCc1nnc(SCC(=O)Nc2cccc(Cl)c2)o1 | – | – | – | –
COc1nc(-c2ccccc2)ncc1S(=O)(=O)c1ccccc1 | – | 15.8µM | – | –
SMILES | Pin1 inhibitor | PKM2 activator | AT treatment | TSG101-PTAP inh
COc1cccc(C2c3c(ncn(-c4ccccn4)c3=N)Oc3ccc4ccccc4c32)c1 (stereo not drawn) | – | · | · | ·
CN1C(=O)/C(=C/c2cn(CC(=O)NCc3ccco3)c3ccccc23)NC1=S | · | 7.9µM | – | ·
O=c1c(C(c2ccc(Cl)cc2)c2c(O)nc3n(c2=O)CCS3)c(O)nc2n1CCS2 | – | – | – | –
Cc1cc2c(cc1S(=O)(=O)N1CCc3ccccc31)NC(=O)CO2 | ? | · | – | –
CC1(C)CC2(CC(c3ccccc3F)c3ccc(O)c(O)c3O2)NC(=S)N1 (stereo not drawn) | – | 2.8µM | – | –
O=C1CCc2cc(S(=O)(=O)Nc3ccccc3-c3ccccc3)ccc2N1 | – | · | · | ·
COCCN(C(=S)Nc1c(C)cccc1C)C(C)c1ccco1 (stereo not drawn) | – | – | 20µM | –
O=C1C=C(Nc2ccccc2)C(=O)c2ccccc21 | – | – | – | –
CC(C)(C)OC(=O)NCc1nnc(-c2cc3ccccc3[nH]2)o1 | – | · | · | ·
CC(C)Nc1cccc(S(=O)(=O)N2CCCN(S(=O)(=O)c3ccc4c(c3)OCCO4)CC2)c1 | – | · | · | ·
CCCOc1ccc(-c2nnn(CC(=O)N3CCCC(C)C3)n2)cc1 (stereo not drawn) | ? | – | 40µM | –
COc1cc(C(c2nnnn2C(C)(C)C)N2CCN(c3nc4ccccc4s3)CC2)ccc1O (stereo not drawn) | – | 25µM | – | –
Cc1cccc(C)c1NS(=O)(=O)c1ccc(OCCNS(C)(=O)=O)cc1 | – | – | – | –
O=[N+]([O-])c1cccc(Cl)c1NCCNS(=O)(=O)c1ccccc1 | – | 14µM | – | –
c1c[nH]c(C2CCN(c3ncc(-c4ccc5c(c4)OCCCO5)s3)CC2)n1 | – | · | · | ·
COC(=O)Cc1c(C)c2c(OCc3nn[nH]n3)cc(C)cc2oc1=O | – | – | – | –
O=C1Cc2cc(S(=O)(=O)N3CCN(c4ccc(C(F)(F)F)cc4)CC3)ccc2N1 | – | · | · | ·
COc1ccc(S(=O)(=O)N2CCN(S(=O)(=O)c3ccc4c(c3)OCCO4)CC2)cc1C | – | 3.5µM | – | –
CC(=O)N(/N=C/c1ccc([N+](=O)[O-])o1)c1nc2ccccc2c(=O)n1-c1ccccc1 | – | – | 13µM | –
O=C(CSc1cccc2cccnc12)Nc1ccc(S(=O)(=O)N2CCOCC2)cc1 | – | 25.1µM | – | –
Cc1c(Cc2ccccc2)c(=O)oc2c(O)c(O)ccc12 | ? | 20µM | – | –
N#Cc1nc(N(c2ccccc2)c2ccccc2)nc(-n2cccc2)n1 | – | · | · | ·
COc1ccc(Oc2nc(-c3ccccc3)ncc2S(=O)(=O)c2ccccc2)cc1 | – | – | – | –
COc1ccc(CNC(=O)Nc2cccs2)cc1OC | – | 18µM | – | –
Cc1cc(C)c(C#N)c(SCCS(=O)(=O)c2ccc(Cl)cc2)n1 | – | 20µM | – | –
SMILES | Pin1 inhibitor | PKM2 activator | AT treatment | TSG101-PTAP inh
COC(=O)C1=C(C)N=c2s/c(=C/c3ccoc3)c(=O)n2C1c1ccccc1 (stereo not drawn) | ? | 22.4µM | · | –
O=C1COc2ccc(S(=O)(=O)N3CCc4ccccc43)cc2N1 | – | 14µM | – | –
Cc1nc2sc(C(N)=O)c(N)c2c2c1CCCC2 | – | – | 8.9µM | –
Nc1ccc2nc(CCCCCCc3nc4ccc(N)cc4[nH]3)[nH]c2c1 | – | 13µM | – | –
Cc1nn(C)c(C)c1N1C(=O)c2cccc3c(N)ccc(c23)C1=O | ? | – | – | ?
Cc1cccc(Cn2ncc3c4sc(C)cc4n(C)c3c2=O)c1 | – | · | · | ·
Cc1ccc(-c2cnc(N3CCC(C(N)=O)CC3)s2)cc1 | – | · | · | ·
Cc1c(C)c2cc(Cl)c(OCc3nn[nH]n3)cc2oc1=O | – | 28.2µM | – | –
Cc1ccc(Nc2c(-c3ccc(C)o3)nc3cnccn23)cc1 | – | 11µM | – | –
Cc1cc2c(s1)c1cnn(Cc3c(F)c(F)c(C(F)(F)F)c(F)c3F)c(=O)c1n2C | – | · | · | ·
Cc1cc(Br)ccc1NC(=O)CNC(=O)CSc1n[nH]c(N)n1 | – | – | – | –
CCOc1ccc(S(=O)(=O)N2CCc3cc(OC)c(OC)cc3C2)cc1 | – | 15.8µM | – | ?
CN(Cc1cccs1)c1ncnc2ccc(-c3ccc4cnn(C)c4c3)cc12 | – | · | · | ·

Source: PubChem (National Center for Advancing Translational Sciences (NCATS))
